Drawing on PubChem BioAssay (Tox21), this text covers Potency for 22 compounds.

Several values for one entry are separate records, joined by “and”; a condition that tells them apart may be missing. Identical values can stand only once. Inconclusive results are not listed. The source holds several records for some structures; these can differ, active in one and inactive in another. Activity calls are given as the source filed them. Unless noted, calls come from the whole dose curve; as a rule, active = well fitted curve in the direction sought with a large enough effect in the repeat runs; inconclusive = weak or mixed curves; inactive = no such curve, though single readings can be large; an effect the other way counts as inactive or inconclusive.

Test [1] in a line: qHTS assay to identify small molecule agonists of the vitamin D receptor (VDR) signaling pathway - cell viability counter screen (AID 743224). Note: series mostly up to about 63 µM; nearly all actives have a fitted effect of over 50% in size. Summed up:
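Counter screen run in the same wells as the VDR-bla reporter assay: CellTiter-Glo luminescence, 30 min at room temperature, after 16 h compound treatment at 37C of cells pre-plated for 4 h.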
Background: Quantitative high-throughput screening tests each substance at several concentrations.

Test [2] in a line: qHTS assay to identify small molecule antagonists of the vitamin D receptor (VDR) signaling pathway - cell viability counter screen (AID 743225). Note: nearly all actives have a fitted effect of over 50% in size. Note: potency is the fitted concentration of half-maximal effect. Summed up: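 Viability counter screen run in the same wells as the beta-lactamase reporter assay: HEK 293T VDR-UAS-bla cells, 16 h compound exposure at 37C with 3 nM (final) 1-alpha,25-dihydroxyvitamin D3. CellTiter-Glo luminescence, 30 min, room temperature.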

Test [3] can be described thus: qHTS assay to identify small molecule agonists of the NFkB signaling pathway - cell viability counter screen (AID 1159515; calls by dose curve; note: nearly all actives have a fitted effect of over 55% in size; note: potency is the fitted concentration of half-maximal effect). Summed up:
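Read by CellTiter-Glo luminescence (30 min, room temperature) in the wells also used for the beta-lactamase FRET read. ME-180 NFkB-bla cells at 2,000 per well were plated overnight, then exposed to compound for 5 hr at 37 C.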

Test [4] in a line: qHTS assay to identify small molecule agonists of the endoplasmic reticulum stress response signaling pathway (AID 1159516; active = well fitted activation curve with a large enough effect in the signal ratio in the repeat runs, not every such curve was filed as active; the % refers to the signal ratio). Summed up:
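Ratiometric FRET readout (405 nm excitation; 460 and 530 nm emission) of a beta-lactamase gene driven by the ER stress response element, after 2 hr substrate loading. HeLa ESRE-bla cells were seeded overnight and treated with compounds for only 5 hr at 37 C.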

Test [5] is described as follows: qHTS assay to identify small molecule agonists of the endoplasmic reticulum stress response signaling pathway - cell viability counter screen (AID 1159517; calls by dose curve; note: nearly all actives have a fitted effect of over 50% in size; note: potency is the fitted concentration of half-maximal effect). Summed up: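 After overnight attachment, ESRE-bla HeLa cells were treated with Tox21 library compounds for 5 hr. CellTiter-Glo luminescence, read 30 min post-addition at room temperature, reported viability.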

Test [6] can be described thus: qHTS assay to identify small molecule antagonists of the retinoid-related orphan receptor gamma (ROR-gamma) signaling pathway - cell viability counter screen (AID 1159520). Note: nearly all actives have a fitted effect of over 50% in size. Summed up: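 Cytotoxicity was read from cellular ATP (CellTiter-Glo luminescence) after 16 hr at 37 C with 1 uM doxycycline induction. The inducer was added 2 hr after compound transfer to Tet-on ROR gamma CHO cells.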

The nature of test [7]: qHTS assay to identify small molecule agonists of the AP-1 signaling pathway - cell viability counter screen (AID 1159525; calls by dose curve; note: nearly all actives have a fitted effect of over 55% in size). Summed up:
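Intracellular ATP by Cell Titer Glo luminescence (30 min, RT) in the same ME-180 AP-1-bla wells after the 5 h compound exposure at 37 °C. Normalised to tetra n-octyl ammonium bromide and DMSO controls.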

Test [8] is described as follows: qHTS assay to identify small molecule agonists of the AP-1 signaling pathway (AID 1159526; calls by dose curve).
Test [9] addresses Retinoic acid receptor RXR-alpha (Homo sapiens) (UniProt P19793). Nature of the test: qHTS assay to identify small molecule agonists of the RXR signaling pathway (AID 1159527; calls by dose curve; note: nearly all actives have a fitted effect of over 35% in size). Summed up:
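Agonist mode; 9-cis retinoic acid positive control. HEK 293T UAS-bla reporter cells, 2% charcoal-stripped FBS, 16 hr compound exposure at 37 C/5% CO2. LiveBLAzer B/G FRET substrate 2 hr RT; ex 405, em 460/530 nm.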

Test [10] can be described thus: qHTS assay to identify small molecule agonists of the RXR signaling pathway - cell viability counter screen (AID 1159529). Summed up: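 Luminescence from CellTiter-Glo (30 min, RT) measured viability in the same wells as the beta-lactamase reporter readout. Cells: GeneBLAzer RXR-alpha HEK 293T, 2% charcoal-stripped FBS. Compound exposure 16 hr, 37 C.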
A short description of test [11]: qHTS assay to identify small molecule antagonists of the retinoid acid receptor (RAR) signaling pathway - cell viability counter screen (AID 1159551). Note: nearly all actives have a fitted effect of over 35% in size. Summed up: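 Cytotoxicity counter screen: ATP content quantified by CellTiter-Glo luminescence in C3RL4 cells treated 6 hr at 37 C with compound and retinol (1 uM final). Cells plated at 1,000/well and cultured overnight before dosing.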

Test [12] in a line: qHTS assay to identify small molecule antagonists of the retinoic acid receptor (RAR) signaling pathway (AID 1159552; note: nearly all actives have a fitted effect of over 50% in size; note: potency is the fitted concentration of half-maximal effect). Summed up: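 Luminescence from a RARE luciferase reporter in C3RL4 cells served as read-out. Cells received compounds together with 1 uM final retinol and incubated 6 hr at 37 C before detection reagent was added for 30 min at room temperature.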
Test [13] can be described thus: qHTS assay to identify small molecule agonists of the retinoic acid receptor (RAR) signaling pathway (AID 1159553). Note: potency is the fitted concentration of half-maximal effect. Summed up: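 Luminescence was measured 30 min after luciferase reagent addition at room temperature. Before that, C3RL4 reporter cells (1,000 per well, plated overnight) were treated with compound for 6 hr at 37 C and 5% CO2.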
Test [14] has as its target Nuclear receptor ROR-gamma (Homo sapiens) (UniProt P51449). As to the kind of experiment: qHTS assay to identify small molecule antagonists of the retinoid-related orphan receptor gamma (ROR-gamma) signaling pathway (AID 1159521; note: nearly all actives have a fitted effect of over 50% in size; note: potency is the fitted concentration of half-maximal effect). Summed up:
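Luminescence readout (ONE-Glo, 30 min RT) after 16 h doxycycline induction; loss of signal scored as antagonism. CHO cells with TET-inducible RORγ and RORE-LUC reporter; compounds added 2 h before 1 uM final doxycycline.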

Retinoic acid receptor RXR-alpha (Homo sapiens), sequence (P19793 whole entry, looked up): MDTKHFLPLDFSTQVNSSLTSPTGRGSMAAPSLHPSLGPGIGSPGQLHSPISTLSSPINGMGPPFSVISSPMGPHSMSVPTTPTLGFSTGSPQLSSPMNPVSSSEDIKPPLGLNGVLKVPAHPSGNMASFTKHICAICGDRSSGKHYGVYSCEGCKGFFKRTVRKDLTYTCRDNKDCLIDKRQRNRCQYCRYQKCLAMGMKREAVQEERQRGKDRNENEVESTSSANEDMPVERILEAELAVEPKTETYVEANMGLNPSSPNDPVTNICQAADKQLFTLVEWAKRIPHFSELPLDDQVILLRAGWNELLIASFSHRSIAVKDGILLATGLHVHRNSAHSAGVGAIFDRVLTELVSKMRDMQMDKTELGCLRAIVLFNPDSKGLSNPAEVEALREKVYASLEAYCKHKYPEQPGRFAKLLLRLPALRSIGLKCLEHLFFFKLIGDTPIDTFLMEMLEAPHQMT

`O=C(O)C(Cl)(Cl)Br`: the Potency result in [1], in test [2], in test [3], in test [4], in test [5] and in test [6] was “inactive” throughout. Also, the Potency entry in test [7], in [8], in test [9], in test [10], in test [11] and in [12] was “inactive” each time. Moreover, the Potency entry in [13] is “inactive”.
Take `CCOP(=O)(O)C(N)=O`: the Potency entry in [1], in test [2], in test [3], in [4], in test [5] and in test [6] was “inactive” each time. Besides, the Potency entry in [14], in test [7], in [8], in test [10] and in [11] was “inactive” throughout.
With `C=CC(=O)OCC`, the Potency result in test [1], in [2], in test [3], in test [4], in test [5] and in test [6] was “inactive” throughout. Moreover, the Potency result in test [7], in [8], in [9], in test [10], in test [11] and in [12] was “inactive” throughout. Also, in test [13], the Potency result was “inactive”.
As for `COC1CC(=C(c2cccs2)c2cccs2)C[N+](C)(C)C1` (stereo unspecified), the Potency result in [1], in test [2], in [3], in test [4], in test [5] and in test [6] was “inactive” throughout. Further, the Potency entry in test [14], in [7], in test [8], in test [11] and in test [13] was “inactive” each time.
With `CCC(=O)O[C@@H]1C=C2CCC3C(CCC4(C)C3CC[C@@H]4OC(=O)CC)C2CC1` (stereo partly specified), the Potency entry in [1], in test [2], in test [3], in test [4], in test [5] and in [6] was “inactive” each time. In addition, the Potency entry in [14], in [8] and in [11] was “inactive” each time.
For the compound `O=C=NC1CCCCC1`, the Potency entry in test [1], in test [3], in test [4], in test [5], in test [6] and in test [14] was “inactive” each time. Moreover, the Potency result in test [8], in [9], in [10], in test [11] and in test [12] was “inactive” each time. Also, the Potency in [13] was 1.94 µM (active).
Take `O=C(N[C@H]1CN2CCC1CC2)c1ccc2c(c1)OCCO2`: the Potency result in test [1], in [2], in test [3], in test [4], in test [5] and in test [6] was “inactive” each time. Moreover, the Potency entry in test [14], in [7], in test [8], in test [11] and in [12] was “inactive” in each case.
Regarding `C1CS1`, the Potency result in test [1], in test [2], in test [3], in test [4], in test [5] and in test [6] was “inactive” throughout. The Potency result in test [14], in test [8], in [10], in test [11] and in [12] was “inactive” each time.
As for `CC(O)CN1CCN(CC(=O)[O-])CCN(CC(=O)[O-])CCN(CC(=O)[O-])CC1.[Gd+3]` (stereo unspecified), the Potency result in [1], in test [2], in test [3], in [4], in test [5] and in test [6] was “inactive” each time. For the same compound, the Potency result in test [14], in test [8], in test [9], in [10] and in test [11] was “inactive” throughout.
Regarding `CC(=O)OC(c1ccccc1)C(Cl)(Cl)Cl` (stereo unspecified), the Potency result in test [1], in test [3], in test [4], in test [5], in [6] and in test [14] was “inactive” throughout. The Potency result in test [8] and in test [11] was “inactive” each time.
As for `COC(=O)Cc1ccccc1`, the Potency entry in [1], in test [3], in test [4], in [5], in test [6] and in test [14] was “inactive” throughout. The Potency result in [8], in [10], in test [11], in test [12] and in test [13] was “inactive” throughout.
`CCc1ccccc1N`: the Potency entry in test [1], in test [2], in test [3], in test [4], in test [5] and in test [6] was “inactive” each time. Moreover, the Potency entry in test [14], in [8], in test [9], in test [10], in [11] and in [12] was “inactive” in each case.
In the case of `NP(N)(=O)NC(=O)c1ccc(F)cc1`, the Potency entry in [1], in test [2], in test [3], in test [4], in test [5] and in test [6] was “inactive” in each case. In addition, the Potency entry in test [14], in test [8], in [9], in [10], in test [11] and in test [12] was “inactive” throughout.
With `O=[N+]([O-])c1cc(Cl)c(Cl)cc1Cl`, the Potency entry in [1], in [3], in test [4], in test [5], in test [6] and in test [14] was “inactive” in each case. Moreover, the Potency result in [8], in test [9], in test [10] and in test [11] was “inactive” throughout.
Take `CCCC1CCCCN1` (stereo unspecified): the Potency entry in test [2], in test [3], in test [4], in test [5], in [6] and in test [14] was “inactive” in each case. Also, the Potency entry in test [7], in test [8], in test [10] and in test [11] was “inactive” in each case.
For the compound `CC(C)c1ccc(OP(=O)(Oc2ccc(C(C)C)cc2)Oc2ccc(C(C)C)cc2)cc1`, the Potency entry in test [1], in test [4], in test [6], in test [8], in test [11] and in [13] was “inactive” throughout. In addition, the Potency is 30.9 µM (active) in [3]; 9.77 µM (active) in [5]; 27.5 µM (active) and 30.6 µM (active) in test [14]; 54.9 µM (active) in test [12].
In the case of `C=CCc1ccc(OC(=O)Cc2ccccc2)c(OC)c1`, the Potency result in [2], in test [3], in [4], in test [5], in test [6] and in test [14] was “inactive” throughout. Besides, the Potency entry in test [8], in [10], in test [11], in [12] and in test [13] was “inactive” throughout.
Regarding `O=C(NC(=O)c1cc(F)c(F)cc1Cl)Nc1cc(F)ccc1N1CCC(C(=O)O)CC1`, the Potency result in [1], in [2], in test [3], in test [4], in test [5] and in test [6] was “inactive” throughout. In addition, the Potency result in [14], in test [8], in [10], in [11] and in test [12] was “inactive” throughout.
In the case of `CN(C1CCCCC1)C1CCCCC1`, the Potency result in [1], in test [2], in [3], in test [4], in [5] and in [6] was “inactive” in each case. For the same compound, the Potency entry in test [14], in [7], in [8], in test [11] and in test [12] was “inactive” throughout.
Turning to `CN(C)C(=O)Nc1cccc(OC(=O)NC(C)(C)C)c1`, the Potency result in test [1], in [3], in test [4], in test [5], in [6] and in [7] was “inactive” each time. In addition, the Potency result in test [8], in test [10], in test [11] and in [12] was “inactive” each time.
As for `c1ccc2c(c1)sc1ccccc12`, the Potency entry in test [1], in test [3], in [4], in test [5], in test [6] and in test [8] was “inactive” each time. Besides, the Potency result in test [9], in test [10], in [11], in test [12] and in test [13] was “inactive” in each case. The Potency entry in test [2] is “inactive and 19 µM (active)”.
On to `O=CC=O`, for which the Potency result in test [3], in test [4], in test [6], in test [14], in test [7] and in [8] was “inactive” in each case. The Potency result in [9], in test [10], in test [11], in test [12] and in [13] was “inactive” in each case.
